# In PubChem BioAssay:
# The source made the active and inactive calls.
# Experiments:
# [1] = optical density shifts of acrAB sulA E. coli – strain DRC41, OD650, 48 h, E. coli filamentation inducer project, primary screen (AID 1152); details: higher = more signal, called active from +8 up or from −8 down;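 note: E. coli MC1000 strain DRC41 lacking acrAB efflux pump and sulA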
# [2] = probe aLefty1 binding on compound microarray – biochemical, small-molecule microarray, 635/667 nm fluorescence, primary screen (AID 1153); details: higher = more signal;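 note: score merges spot fluorescence with signal-to-noise ratio from the scanned slide images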
# [3] = plasmodial surface anion channel blockers, osmotic lysis – cell-based, P. falciparum Indochina, OD700, 1 h, primary screen (AID 1154); details: P. falciparum Indochina infected RBC osmotic lysis, higher = more signal, called active from +8 up or from −8 down
# [4] = plasmodial surface anion channel blockers, osmotic lysis – cell-based, P. falciparum Indochina, OD700, 2 h, primary screen (AID 1155);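 note: lysis reports solute entry through the parasite surface anion channel PSAC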; details: P. falciparum Indochina infected erythrocytes, higher = more signal, called active from +8 up or from −8 down
# [5] = changes in parasitized red cell lysis, either direction – P. falciparum Indochina, OD700, 3 h, PSAC antagonist project, primary screen (AID 1156); details: P. falciparum-infected erythrocytes, osmotic lysis, higher = more signal, called active from +8 up or from −8 down
# [6] = plasmodial surface anion channel blockers, osmotic lysis – cell-based, P. falciparum Indochina, OD700, 18 h, primary screen (AID 1157); details: P. falciparum Indochina infected erythrocytes, osmotic lysis OD700, 18 h; higher = more signal, called active from +8 up or from −8 down
# [7] = S6 kinase pathway phospho-S6 level changes – cell-based, A549, cytoblot, luminescence, serum-stimulated, primary screen (AID 1158); details: 5 h, higher = more signal;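 note: serum-stimulated A549 lung adenocarcinoma cells; signal is phosphorylated S6 detected by cytoblot immunostaining with HRP secondary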
# [8] = biological target: NADPH oxidase 2 (Homo sapiens) (UniProt P04839); test: compounds shifting NOX2 Amplex Red fluorescence – cell-based, HEK293-NOX2, PMA-stimulated, NOX inhibitor project, primary screen (AID 1159); details: 45 min, higher = more signal, called active from +8 up or from −8 down; note: test concentration not given here
# NADPH oxidase 2 (Homo sapiens), sequence (P04839 whole entry, looked up): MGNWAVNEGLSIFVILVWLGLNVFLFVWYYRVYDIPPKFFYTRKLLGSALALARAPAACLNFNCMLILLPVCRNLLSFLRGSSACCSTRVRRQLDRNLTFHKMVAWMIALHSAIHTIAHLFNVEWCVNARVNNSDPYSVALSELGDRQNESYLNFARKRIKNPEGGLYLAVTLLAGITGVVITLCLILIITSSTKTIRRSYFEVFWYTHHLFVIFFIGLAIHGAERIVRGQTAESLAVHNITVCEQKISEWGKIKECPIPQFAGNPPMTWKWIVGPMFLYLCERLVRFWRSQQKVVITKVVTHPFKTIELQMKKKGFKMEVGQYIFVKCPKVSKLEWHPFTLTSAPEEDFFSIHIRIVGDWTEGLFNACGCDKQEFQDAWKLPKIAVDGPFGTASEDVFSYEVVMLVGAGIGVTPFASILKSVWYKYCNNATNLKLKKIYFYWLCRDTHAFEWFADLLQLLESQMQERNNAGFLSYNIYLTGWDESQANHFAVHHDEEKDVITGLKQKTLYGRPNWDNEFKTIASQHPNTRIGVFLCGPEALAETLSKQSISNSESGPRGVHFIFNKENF
# [9] = biological target: NADPH oxidase 4 (Homo sapiens) (UniProt Q9NPH5); test: compounds shifting NOX4 Amplex Red fluorescence – cell-based, HEK293-NOX4, tetracycline-induced, NOX inhibitor project, primary screen (AID 1160); details: HEK293-NOX4, Amplex Red H2O2 fluorescence, 45 min; higher = more signal, called active from +8 up or from −8 down
# NADPH oxidase 4 (Homo sapiens), sequence (Q9NPH5 whole entry, looked up): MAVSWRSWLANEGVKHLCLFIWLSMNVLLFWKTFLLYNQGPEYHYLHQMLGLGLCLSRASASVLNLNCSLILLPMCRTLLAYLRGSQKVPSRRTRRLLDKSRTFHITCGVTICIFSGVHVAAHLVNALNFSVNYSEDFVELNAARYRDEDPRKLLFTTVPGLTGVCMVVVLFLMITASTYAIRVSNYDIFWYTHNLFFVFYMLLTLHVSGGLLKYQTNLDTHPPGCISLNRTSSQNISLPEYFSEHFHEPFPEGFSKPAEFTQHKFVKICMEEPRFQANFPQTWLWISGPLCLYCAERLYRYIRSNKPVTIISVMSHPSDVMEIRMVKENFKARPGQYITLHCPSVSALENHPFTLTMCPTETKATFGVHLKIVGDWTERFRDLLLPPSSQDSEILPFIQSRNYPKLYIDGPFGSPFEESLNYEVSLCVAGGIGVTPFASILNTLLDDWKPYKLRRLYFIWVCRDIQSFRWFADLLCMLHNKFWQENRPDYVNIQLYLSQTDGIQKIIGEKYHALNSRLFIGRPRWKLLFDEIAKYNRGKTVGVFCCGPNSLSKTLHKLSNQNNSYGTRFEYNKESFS
# [10] = biological target: NADPH oxidase 5 (Homo sapiens) (UniProt Q96PH1); test: compounds shifting NOX5 Amplex Red fluorescence – cell-based, HEK293-NOX5, NOX inhibitor project, primary screen (AID 1161); details: HEK293-NOX5, ionomycin, 45 min, higher = more signal
# NADPH oxidase 5 (Homo sapiens), sequence (Q96PH1 whole entry, looked up): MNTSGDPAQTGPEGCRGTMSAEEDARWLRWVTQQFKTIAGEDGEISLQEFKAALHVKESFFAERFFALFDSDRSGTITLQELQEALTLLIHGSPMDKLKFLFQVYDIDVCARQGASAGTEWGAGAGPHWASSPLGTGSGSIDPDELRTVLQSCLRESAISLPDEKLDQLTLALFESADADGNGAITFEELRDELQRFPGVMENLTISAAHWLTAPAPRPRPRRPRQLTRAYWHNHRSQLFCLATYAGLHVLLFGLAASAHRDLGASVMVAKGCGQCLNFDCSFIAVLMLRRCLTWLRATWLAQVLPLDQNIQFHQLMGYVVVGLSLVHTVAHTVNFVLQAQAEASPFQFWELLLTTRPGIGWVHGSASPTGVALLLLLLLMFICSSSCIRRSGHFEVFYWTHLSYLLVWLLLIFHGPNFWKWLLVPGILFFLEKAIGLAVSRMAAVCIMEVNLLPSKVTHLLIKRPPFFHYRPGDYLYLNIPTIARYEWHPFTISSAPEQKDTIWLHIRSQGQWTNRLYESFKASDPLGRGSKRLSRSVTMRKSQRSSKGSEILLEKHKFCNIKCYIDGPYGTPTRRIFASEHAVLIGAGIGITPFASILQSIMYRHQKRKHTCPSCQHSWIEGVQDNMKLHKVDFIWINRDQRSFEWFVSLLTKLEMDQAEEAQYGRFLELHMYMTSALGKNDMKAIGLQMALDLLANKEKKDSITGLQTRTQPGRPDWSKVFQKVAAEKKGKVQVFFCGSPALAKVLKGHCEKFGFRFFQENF
# [11] = compound effects on lung adenocarcinoma cell viability – A549, calcein-AM fluorescence, 48 h, basal, profiling panel (AID 1162); details: higher = more signal; note: test concentration not given here
# [12] = compound effects on differentiated 3T3-L1 adipocyte viability – cell-based, 3T3-L1 adipocytes, calcein-AM fluorescence, 48 h, basal, profiling panel (AID 1163); details: 3T3-L1 adipocytes viability, higher = more signal; note: test concentration not given here
# [13] = compound effects on hepatocellular carcinoma cell viability – HepG2, calcein-AM fluorescence, 48 h, basal, profiling panel (AID 1164); details: higher = more signal; note: test concentration not given here
# [14] = compound effects on multiple myeloma cell viability – MM1S, calcein-AM fluorescence, 48 h, basal, profiling panel (AID 1165); details: higher = more signal;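 note: viability of MM1S multiple myeloma cells under basal unstimulated conditions; test concentration not given here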
# [15] = calcein-AM signal in unstimulated myeloma cells – cell-based, calcein-AM fluorescence, 48 h, PK04 Diversity Set, profiling panel (AID 1166); details: RPMI8226 myeloma viability, higher = more signal;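 note: cells grown under basal conditions without added stimulus; test concentration not given here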
# [16] = JC-1 mitochondrial signal, unstimulated HepG2 cells – cell-based, JC-1 fluorescence, 24 h, 100 nL compound, profiling panel (AID 1167); details: HepG2 mitochondrial potential, higher = more signal; note: test concentration not given here
# [17] = JC-1 mitochondrial signal, unstimulated adipocytes – cell-based, JC-1 fluorescence, 3T3-L1 adipocytes, 24 h, 100 nL compound, profiling panel (AID 1168); details: JC-1 mitochondrial fluorescence, higher = more signal, called active from +8 up or from −8 down; note: test concentration not given here
# [18] = JC-1 mitochondrial signal, unstimulated myeloma cells – cell-based, JC-1 fluorescence, RPMI8226, 24 h, 100 nL compound, profiling panel (AID 1169); details: JC-1 mitochondrial potential fluorescence, higher = more signal; note: test concentration not given here
# [19] = JC-1 mitochondrial signal, unstimulated MM1S myeloma – cell-based, JC-1 fluorescence, 24 h, 100 nL compound, profiling panel (AID 1170); details: MM1S mitochondrial potential, higher = more signal; note: test concentration not given here
# [20] = resazurin metabolic signal in A549 cells – cell-based, resazurin fluorescence, 24 h, PK04 Diversity Set, profiling panel (AID 1171); details: A549 viability, higher = more signal, called active from +8 up or from −8 down; note: test concentration not given here
SMILES,z-score [1],composite z-score [2],z-score [3],z-score [4],z-score [5],z-score [6],z-score [7],z-score [8],z-score [9],z-score [10],z-score [11],z-score [12],z-score [13],z-score [14],z-score [15],z-score [16],z-score [17],z-score [18],z-score [19],z-score [20]
COC(=O)[C@@]1(Cc2ccc(OC)cc2)[C@H]2c3cc(C(=O)N(C)C)n(Cc4ccc(C)c(F)c4F)c3C[C@H]2CN1C(=O)c1ccccc1,-1.37 (inactive),0.187,1.76 (inactive),-0.0758 (inactive),0.571 (inactive),0.788 (inactive),0.0141,-0.795 (inactive),-0.522 (inactive),3.23,-1.81,-0.484,-1.15,-1.34,-1.5,0.00937,-0.589 (inactive),0.817,-1.3,1.41 (inactive)
Cc1ccccc1C(O)C1C=CC2C(=O)N(c3ccccc3)C(=O)C2N1Nc1ccc(C#N)cc1 (stereo not given),0.307 (inactive),1.1,26 (active),14.9 (active),3.53 (inactive),1.81 (inactive),-0.762,-0.865 (inactive),-4.92 (inactive),-3.18,0.916,-0.175,2.03,-0.113,0.0872,0.258,-1.55 (inactive),-0.472,0.99,0.682 (inactive)
Cc1cc(C)c(C(O)C2C=CC3C(=O)N(C)C(=O)C3N2N2CCCCC2)c(C)c1 (stereo not given),-1.06 (inactive),0.554,-0.245 (inactive),0.827 (inactive),-0.285 (inactive),1.12 (inactive),-1.01,-0.669 (inactive),0.167 (inactive),-1.23,-0.905,-0.878,-0.863,-0.225,-1.11,-1.74,-0.721 (inactive),0.935,0.173,0.406 (inactive)
COC(=O)[C@@]1(Cc2ccccc2N=[N+]=[N-])N=C(c2ccc(OCCCO)cc2)O[C@H]1c1ccccc1CN=[N+]=[N-],0.383 (inactive),0.191,22.3 (active),8.71 (active),0.12 (inactive),3.46 (inactive),0.575,-1.84 (inactive),0.483 (inactive),-0.961,-2.82,0.128,-5.51,-3.55,-3.96,-1.98,1.69 (inactive),-0.822,-2.91,-3.26 (inactive)
C[C@@H]1NC(=O)CC=C[C@@H](C)[C@@H]2C=C[C@H](O)[C@@H](COC(=O)[C@H](C)NC(=O)CC=C[C@@H](C)[C@@H]3C=C[C@H](O)[C@@H](COC1=O)O3)O2,0.327 (inactive),-0.147,1.33 (inactive),-0.302 (inactive),0.232 (inactive),-1.39 (inactive),1.64,1.28 (inactive),-0.991 (inactive),-0.0558,0.362,1.59,-0.195,0.188,-1.38,1.1,0.863 (inactive),0.21,0.665,-0.756 (inactive)
COC(=O)Cn1c(C(=O)N2CCCC2)cc2c1C[C@H]1CN(C(=O)c3ccccc3)[C@@](Cc3ccccc3)(C(=O)OC)[C@@H]21,-0.406 (inactive),0.257,1.54 (inactive),0.104 (inactive),0.16 (inactive),0.469 (inactive),0.136,0.489 (inactive),0.217 (inactive),-2.54,-0.162,0.0052,0.513,0.875,-0.256,0.876,0.385 (inactive),-0.0618,-1.25,0.359 (inactive)
COCCOC(=O)N1C(=O)[C@@]2(c3cc(C#CCC(C(=O)OC)C(=O)OC)ccc31)[C@H](c1ccccc1OCCO)N1[C@H](c3ccccc3)[C@H](c3ccccc3)OC(=O)[C@H]1[C@@H]2C(=O)N1CCCCCCC1,0.0371 (inactive),2.43,0.998 (inactive),1.01 (inactive),0.259 (inactive),0.508 (inactive),0.0992,0.0483 (inactive),0.309 (inactive),1.52,0.579,-0.219,0.779,-0.895,0.103,0.335,2.19 (inactive),-0.641,-1.34,0.719 (inactive)
CN(C)CCCC[C@@H]1NC(=O)[C@@H]2C[C@H](C(=O)O)[C@H](c3ccc(O)cc3)N2C1=O,2.66 (inactive),0.616,0.847 (inactive),-1.57 (inactive),-3.19 (inactive),-1.98 (inactive),1.03,-2.71 (inactive),-3.88 (inactive),-2.48,-0.533,1.36,-1.03,-3.01,-0.102,1.26,0.292 (inactive),-0.0425,-0.971,-0.385 (inactive)
COc1ccc([Si](C)(C)[C@H]2[C@H](CC(=O)N3Cc4ccccc4C[C@H]3CO)O[C@@]3(C(=O)N(Cc4cccc(N5CCOC5=O)c4)c4ccccc43)[C@@H]2C)cc1,0.666 (inactive),-0.012,4.02 (inactive),1.09 (inactive),0.739 (inactive),0.771 (inactive),2.73,-1.14 (inactive),0.916 (inactive),-1.09,0.443,0.373,-0.632,-0.913,-0.727,1.31,0.405 (inactive),-1.1,-0.223,-0.399 (inactive)
C[C@@H]1C=CCC(=O)OC[C@H]2O[C@@H](C=C[C@@H]2O)[C@H](C)C=CCC(=O)OC[C@H]2O[C@H]1C=C[C@@H]2O,-1.91 (inactive),0.596,0.43 (inactive),0.278 (inactive),-1.65 (inactive),-0.725 (inactive),2.22,-1.01 (inactive),0.418 (inactive),0.0421,-0.883,1.15,0.158,0.631,-1.99,0.885,0.902 (inactive),-0.744,0.92,-0.573 (inactive)
C#C[C@H](O[Si](C#Cc1ccccc1)(C(C)C)C(C)C)c1ccccc1,-0.0719 (inactive),0.22,0.876 (inactive),0.924 (inactive),-1.54 (inactive),0.234 (inactive),-0.801,0.146 (inactive),-0.779 (inactive),-2.37,-1.62,-0.653,-1.47,-2.94,-1.91,-2.74,-0.448 (inactive),-0.154,-1.48,-0.912 (inactive)
CC(C)C[C@@H]1NC(=O)[C@H](CC(C)C)NC(=O)[C@@]23C(=O)N[C@@H](Cc4ccccc4)C2[C@H](C)[C@@]2(C)O[C@H]2C3/C=C/CC/C=C/CNC1=O (stereo not given in full),-0.239 (inactive),0.0275,1.7 (inactive),0.627 (inactive),1.33 (inactive),0.575 (inactive),-0.0044,0.123 (inactive),0.349 (inactive),-1.62,-0.422,1.31,-0.766,-1.66,-2.04,2.33,-0.141 (inactive),-0.366,0.19,1 (inactive)
[N-]=[N+]=Nc1ccccc1C[C@@]1(C(=O)N2CCOCC2)N=C(c2ccc(OCCCO)cc2)O[C@@H]1c1ccccc1N=[N+]=[N-],1.94 (inactive),0.241,29.9 (active),27.6 (active),3.13 (inactive),4.27 (inactive),2.07,0.781 (inactive),0.516 (inactive),-0.745,-0.71,0.271,-1.19,-3.45,-4.53,0.925,1.98 (inactive),-1.23,-1.54,-1.32 (inactive)
CC(c1ccccc1)C(O)C1C=CC2C(=O)N(C)C(=O)C2N1N(c1ccccc1)c1ccccc1 (stereo not given),-1.04 (inactive),0.391,1.02 (inactive),0.386 (inactive),0.625 (inactive),0.777 (inactive),-0.987,-0.735 (inactive),-0.411 (inactive),-0.649,-0.279,-1.94,0.919,0.455,0.427,-0.288,-1.37 (inactive),-0.17,-0.939,-0.346 (inactive)
C=CCc1cccc([C@H]2N[C@H](C(=O)O)CC[C@@H]2C)c1,0.574 (inactive),-0.237,0.734 (inactive),1.15 (inactive),0.794 (inactive),0.443 (inactive),-0.167,0.183 (inactive),0.773 (inactive),0.0482,0.382,0.624,-0.484,-0.543,0.665,0.489,-0.0728 (inactive),0.602,0.345,0.553 (inactive)
C=C(COC)/C(=C/C[C@H](OC(C)=O)c1ccc(OCCO)cc1)c1cnc2ccccc2c1,1.25 (inactive),0.199,13.5 (active),-0.0743 (inactive),1.05 (inactive),-0.947 (inactive),-0.117,1.32 (inactive),0.767 (inactive),-0.593,0.373,1.18,-0.141,-1.53,1.07,2.07,1.2 (inactive),0.23,0.278,0.715 (inactive)
C[C@]1(C(=O)NCCN2CCOCC2)c2ccccc2C(=O)N(Cc2ccccc2)[C@H]1c1ccc(CO)cc1,0.402 (inactive),-0.0969,5.59 (inactive),0.516 (inactive),1.88 (inactive),0.719 (inactive),0.282,0.346 (inactive),-1.61 (inactive),-2.77,0.665,-0.337,-0.289,0.763,-1.71,1.58,-0.782 (inactive),-0.0116,-0.225,0.583 (inactive)
COc1ccc(C(O)C2C=CC3C(=O)N(C)C(=O)C3N2N2CCCCC2)cc1OCc1ccccc1 (stereo not given),-1.54 (inactive),0.11,2.29 (inactive),1.53 (inactive),0.42 (inactive),1.27 (inactive),-1.16,0.0637 (inactive),-1.56 (inactive),1.31,0.138,-0.393,-0.888,-0.25,0.0629,-1.8,-0.693 (inactive),-0.813,0.536,2.31 (inactive)
